The values that follow come from the supplement of paper PMC10849652.

The structures appear in SMILES notation. Of roughly 7,900 targets only a part is listed; those with a hit were picked by preference. About 0.6% of all pairs of compound and target were hits. Values without a mark were called inactive.

AAGAB, sequence (Q6PD74 whole entry, looked up): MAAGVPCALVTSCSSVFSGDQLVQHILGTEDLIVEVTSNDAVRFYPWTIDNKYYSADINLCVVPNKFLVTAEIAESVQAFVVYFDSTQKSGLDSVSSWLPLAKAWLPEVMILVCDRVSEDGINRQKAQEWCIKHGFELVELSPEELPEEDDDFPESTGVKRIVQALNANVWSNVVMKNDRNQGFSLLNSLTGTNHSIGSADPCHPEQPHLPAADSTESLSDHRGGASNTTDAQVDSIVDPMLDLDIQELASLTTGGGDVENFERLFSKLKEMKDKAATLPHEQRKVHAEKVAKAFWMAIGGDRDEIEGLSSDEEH

One assay deals with AAGAB (UniProt Q6PD74). The assay is described as follows: log2 fold change, soluble protein after heating vs DMSO (PISA); higher = thermal stabilisation; K562 cells, 10 uM, 30 min; active = over 0.2 and 3.5 SD of the protein, either way, in both replicates (recomputed). In outline:
(§1)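 Soluble protein was defined as the supernatant after 21,000xg for 90 min. It came from K562 cells at 2×10^6 cells/mL given 10 μM compound for 30 min, heated in aliquots for 3 min across 48°C-58°C, pooled, and extracted in PBS with 0.5% NP-40 at 4°C, and was quantified by TMTpro 16plex LC-MS/MS with equalised channel sums. Thermal stability against control samples, from duplicates, is reported as log2 fold change.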
As to `CO[C@H]1C[C@@H]2CC[C@@H](C)[C@@](O)(O2)C(=O)C(=O)N2CCCC[C@H]2C(=O)O[C@H]([C@H](C)C[C@@H]2CC[C@H](n3cnnn3)[C@H](OC)C2)CC(=O)[C@H](C)/C=C(\C)[C@@H](O)[C@@H](OC)C(=O)[C@H](C)C[C@H](C)/C=C/C=C/C=C/1C` [zotarolimus], the log2 fold change was -0.093.

For the molecule `CCCc1cc(C)[nH]c(=O)c1CNC(=O)c1cc(-c2ccnc(N3CCN(C)CC3)c2)cc2c1cnn2C(C)C`, the log2 fold change is -0.02.

`Cn1c2cc(S(C)=O)sc2c2cnn(Cc3cccc(N)c3)c(=O)c21` (stereo not given): the log2 fold change was 0.125.

`O=C(Nc1nc2ccccc2n1CCN1CCOCC1)c1cccc([N+](=O)[O-])c1` [IRAK-1-4 Inhibitor I]: the log2 fold change was -0.016.

For the molecule `C=CC(=O)N1CCC[C@@H](n2nc(-c3ccc(Oc4ccccc4)cc3)c3c(N)ncnc32)C1` [ibrutinib], the log2 fold change is 0.026.

For `NC(=O)c1ccc2nc(-c3ccc(Oc4ccc(Cl)cc4)cc3)[nH]c2c1`, the log2 fold change is -0.068.

In the case of `Cn1cc(-c2ccc3c(c2)CCN3C(=O)Cc2cccc(C(F)(F)F)c2)c2c(N)ncnc21`, the log2 fold change was -0.197.

`Cc1cccc(CC(=O)N2CCc3c2ccc(-c2cn(C)c4ncnc(N)c24)c3F)n1`: the log2 fold change was 0.016.

Take `Cc1nc(Nc2ncc(C(=O)Nc3c(C)cccc3Cl)s2)cc(N2CCN(CCO)CC2)n1` [dasatinib]: the log2 fold change was -0.161.

As to `NC(=O)c1cnc(N[C@@H]2CCCC[C@@H]2N)nc1Nc1cccc(-n2nccn2)c1`, the log2 fold change was -0.028.

Turning to `Cc1ccc2c(=O)c3ccccc3n(CCCN)c2c1C`, the log2 fold change was -0.003.

As for `C[C@@H]1COCCN1c1cc(C2(S(C)(=O)=O)CC2)nc(-c2cccc3[nH]ccc23)n1`, the log2 fold change was -0.035.

Regarding `O=C1NC(=NCc2cccs2)S/C1=C\c1ccc2ncccc2c1`, the log2 fold change is -0.059.

For the molecule `COc1cc(C(=O)O)ccc1NC(=O)[C@@H]1N[C@@H](CC(C)(C)C)[C@](C#N)(c2ccc(Cl)cc2F)[C@H]1c1cccc(Cl)c1F` [idasanutlin], the log2 fold change was -0.053.

In the case of `CN(C)CC(=O)Nc1ccc2[nH]c(=O)c3ccccc3c2c1`, the log2 fold change was 0.021.

As to `C#Cc1cccc(Nc2ncnc3cc(OCCOC)c(OCCOC)cc23)c1` [erlotinib], the log2 fold change was 0.251.

In the case of `Cc1cc(SCc2sc(-c3ccc(C(F)(F)F)cc3)nc2C)ccc1OCC(=O)O`, the log2 fold change was 0.051.

With `CCn1c(C(=O)N(C2CC2)C2CC2)cc2c3c(ncn3C)c(Nc3cc(C)n(C)n3)nc21`, the log2 fold change is 0.073.

For the molecule `C[C@H](Nc1ncnc2nc[nH]c12)c1cc2cccc(Cl)c2c(=O)n1-c1ccccc1` [duvelisib], the log2 fold change is -0.1.

As for `Fc1ccc(Cl)cc1-c1nc(Nc2ccncc2)c2nccnc2n1`, the log2 fold change is 0.079.

Regarding `O=C(Nc1cccc(Nc2ncc(Br)c(NCCc3cnc[nH]3)n2)c1)N1CCCC1`, the log2 fold change was 0.067.

With `NC1(Cc2ccc(Cl)cc2)CCN(c2ncnc3[nH]ccc23)CC1`, the log2 fold change is 0.054.

`CS(=O)(=O)c1ccc(-c2cnc(N)c(C(=O)Nc3ccccc3)n2)cc1`: the log2 fold change was 0.097.

`CCN(CC)Cc1ccc2cc(COC(=O)Nc3ccc(C(=O)NO)cc3)ccc2c1` [givinostat]: the log2 fold change is -0.004.

`O=C1c2ccccc2-c2n[nH]c3cccc1c23`: the log2 fold change is 0.01.

On to `CC(C)(C)Cn1c(N)nc2ccc(-c3[nH]c(C(C)(C)C)nc3-c3ccc(F)cc3)nc21` [ralimetinib], for which the log2 fold change was 0.065.

Regarding `Cc1nc(Nc2n[nH]c3c2CN(C(=O)N[C@H](CN(C)C)c2ccccc2)C3(C)C)c2sccc2n1`, the log2 fold change was -0.109.

For the molecule `CNCc1ccc(-c2[nH]c3cc(F)cc4c3c2CCNC4=O)cc1` [rucaparib], the log2 fold change was 0.055.

For the molecule `Cc1ccc(C(=O)N(CCCN)[C@@H](c2nc3cc(Cl)ccc3c(=O)n2Cc2ccccc2)C(C)C)cc1` [ispinesib], the log2 fold change is -0.017.

`Cc1ccc(NC(=O)c2cccc(N(C)C)c2)cc1NC(=O)c1ccc(O)cc1`: the log2 fold change was -0.063.

For a further assay, the target named is AAK1 (UniProt A0A096LP25). Described as above. A digest of the protocol: as §1
For `CO[C@H]1C[C@@H]2CC[C@@H](C)[C@@](O)(O2)C(=O)C(=O)N2CCCC[C@H]2C(=O)O[C@H]([C@H](C)C[C@@H]2CC[C@H](n3cnnn3)[C@H](OC)C2)CC(=O)[C@H](C)/C=C(\C)[C@@H](O)[C@@H](OC)C(=O)[C@H](C)C[C@H](C)/C=C/C=C/C=C/1C` [zotarolimus], the log2 fold change is -0.095.

Take `CCCc1cc(C)[nH]c(=O)c1CNC(=O)c1cc(-c2ccnc(N3CCN(C)CC3)c2)cc2c1cnn2C(C)C`: the log2 fold change was -0.026.

Regarding `Cn1c2cc(S(C)=O)sc2c2cnn(Cc3cccc(N)c3)c(=O)c21` (stereo not given), the log2 fold change was -0.073.

On to `O=C(Nc1nc2ccccc2n1CCN1CCOCC1)c1cccc([N+](=O)[O-])c1` [IRAK-1-4 Inhibitor I], for which the log2 fold change is -0.063.

As for `C=CC(=O)N1CCC[C@@H](n2nc(-c3ccc(Oc4ccccc4)cc3)c3c(N)ncnc32)C1` [ibrutinib], the log2 fold change is 0.074.

Take `NC(=O)c1ccc2nc(-c3ccc(Oc4ccc(Cl)cc4)cc3)[nH]c2c1`: the log2 fold change is 0.02.

Take `Cn1cc(-c2ccc3c(c2)CCN3C(=O)Cc2cccc(C(F)(F)F)c2)c2c(N)ncnc21`: the log2 fold change was -0.05.

Turning to `Cc1cccc(CC(=O)N2CCc3c2ccc(-c2cn(C)c4ncnc(N)c24)c3F)n1`, the log2 fold change was -0.017.

Consider `Cc1nc(Nc2ncc(C(=O)Nc3c(C)cccc3Cl)s2)cc(N2CCN(CCO)CC2)n1` [dasatinib], for which the log2 fold change is -0.18.

Take `NC(=O)c1cnc(N[C@@H]2CCCC[C@@H]2N)nc1Nc1cccc(-n2nccn2)c1`: the log2 fold change was 0.048.

For the molecule `Cc1ccc2c(=O)c3ccccc3n(CCCN)c2c1C`, the log2 fold change was -0.044.

As for `C[C@@H]1COCCN1c1cc(C2(S(C)(=O)=O)CC2)nc(-c2cccc3[nH]ccc23)n1`, the log2 fold change was 0.012.

Take `O=C1NC(=NCc2cccs2)S/C1=C\c1ccc2ncccc2c1`: the log2 fold change was 0.234.

Take `COc1cc(C(=O)O)ccc1NC(=O)[C@@H]1N[C@@H](CC(C)(C)C)[C@](C#N)(c2ccc(Cl)cc2F)[C@H]1c1cccc(Cl)c1F` [idasanutlin]: the log2 fold change was -0.077.

Turning to `CN(C)CC(=O)Nc1ccc2[nH]c(=O)c3ccccc3c2c1`, the log2 fold change is 0.037.

Consider `C#Cc1cccc(Nc2ncnc3cc(OCCOC)c(OCCOC)cc23)c1` [erlotinib], for which the log2 fold change is 0.043.

Take `Cc1cc(SCc2sc(-c3ccc(C(F)(F)F)cc3)nc2C)ccc1OCC(=O)O`: the log2 fold change was -0.048.

Regarding `CCn1c(C(=O)N(C2CC2)C2CC2)cc2c3c(ncn3C)c(Nc3cc(C)n(C)n3)nc21`, the log2 fold change is -0.041.

Regarding `C[C@H](Nc1ncnc2nc[nH]c12)c1cc2cccc(Cl)c2c(=O)n1-c1ccccc1` [duvelisib], the log2 fold change is 0.007.

For `Fc1ccc(Cl)cc1-c1nc(Nc2ccncc2)c2nccnc2n1`, the log2 fold change is -0.027.

Turning to `O=C(Nc1cccc(Nc2ncc(Br)c(NCCc3cnc[nH]3)n2)c1)N1CCCC1`, the log2 fold change is 0.255.

With `NC1(Cc2ccc(Cl)cc2)CCN(c2ncnc3[nH]ccc23)CC1`, the log2 fold change is 0.

With `CS(=O)(=O)c1ccc(-c2cnc(N)c(C(=O)Nc3ccccc3)n2)cc1`, the log2 fold change was 0.138.

Consider `CCN(CC)Cc1ccc2cc(COC(=O)Nc3ccc(C(=O)NO)cc3)ccc2c1` [givinostat], for which the log2 fold change is 0.056.

In the case of `O=C1c2ccccc2-c2n[nH]c3cccc1c23`, the log2 fold change is 0.254.

Turning to `CC(C)(C)Cn1c(N)nc2ccc(-c3[nH]c(C(C)(C)C)nc3-c3ccc(F)cc3)nc21` [ralimetinib], the log2 fold change is -0.01.

Turning to `Cc1nc(Nc2n[nH]c3c2CN(C(=O)N[C@H](CN(C)C)c2ccccc2)C3(C)C)c2sccc2n1`, the log2 fold change was 0.104.

On to `CNCc1ccc(-c2[nH]c3cc(F)cc4c3c2CCNC4=O)cc1` [rucaparib], for which the log2 fold change is 0.007.

For the molecule `Cc1ccc(C(=O)N(CCCN)[C@@H](c2nc3cc(Cl)ccc3c(=O)n2Cc2ccccc2)C(C)C)cc1` [ispinesib], the log2 fold change is 0.011.

As to `Cc1ccc(NC(=O)c2cccc(N(C)C)c2)cc1NC(=O)c1ccc(O)cc1`, the log2 fold change is -0.011.
